# From PubChem BioAssay (NCI)
# This is part of a sample that, as a whole, favours compounds with a hit. Of some 83,000 tested, about 20% had one in any assay.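 Step 1: grow cells in 96-well plates. Step 2: add test compound at a single concentration. Step 3: incubate 48 h. Step 4: record percent growth.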 A number with no mark means an inactive call. The source made the active and inactive calls.
# System: ACHN renal
# Assay: NCI-60 one-dose screen, 48 h (100 = growth as untreated, 0 = no growth, -100 = all killed)
# Details: 10 µM unless noted
# Protocol: Growth inhibition of the ACHN human tumor cell line is measured as a screen for anti-cancer activity. Cells are grown in 96 well plates and exposed to the test compound for 48 hours. Compounds are tested at a single concentration, which is 10^-5 M for most compounds. The reported endpoint is percent growth (GI% or GIPRCNT), where numbers from 0 - 100% represent growth inhibition, and numbers from -100% - 0 represent cell death. For example, a value of 40 represents 60% growth inhibition. A value of 0 means no net growth occurred over the course of the experiment. A value of -40 indicates 40% of cells at the beginning of the experiment died by the end of the experiment. A value of -100 means all cells are dead at the end of the experiment.
# NCI-60 Human Tumor Cell Lines Screen was performed using the standard one-dose NCI protocol, which is described in more detail at https://dtp.cancer.gov/discovery_development/nci-60/default.htm.
# Compounds with GIPRCNT values below 10 were considered active. Activity score was based on GIPRCNT using the following formula: […]
# Score is 0 for GIPRCNT values of 100 or above, 50 for GIPRCNT values of 0, and 100 for GIPRCNT values of -100.
row,SMILES,growth
1,NC(=O)c1cc2c3ccccc3ccn2c1-c1ccccc1,23.6%
2,NCCCN1CCCC1=O,113%
3,NC(=O)N1CCOCC1,110%
4,O=C1C=Cc2ccccc2/C1=C/c1[nH]c(=O)[nH]c1O,55.3%
5,O=[N+]([O-])c1ccc(-c2nc(N(CCO)CCO)c3ccccc3n2)o1,-14.5% (active)
6,Cc1cc(C)cc(OCC(=O)O)c1,98.6%
7,CC(c1ccccc1)N1C(=O)CSC1=S (stereo not given),50.7%
8,CCOC(=O)c1ccc(Nc2sc(C(=O)c3ccc(Br)cc3)c(N)c2C#N)cc1,44%
9,O=[N+]([O-])c1c(Cl)ncnc1Cl,94.8%
10,CN1CCCN(C(c2ccccc2)c2ccc(Br)cc2)CC1 (stereo not given),50.6%
11,O=C(Oc1ccccc1Cl)c1ccc(Cl)cc1Cl,103%
12,CC1(C)C2CCC1(C)C1(C2)OCCS1 (stereo not given),102%
13,CC(=O)c1cccc(O)c1,103%
14,CCN(CC)CCN1CNC(=S)NC1,102%
15,Cn1c(=O)c2[nH]c(CC(=O)O)nc2n(C)c1=O,111%
16,O=C(O)CSCC(=O)Nc1cc(C(F)(F)F)ccc1Cl,106%
17,BrCc1cccc(C[P+](c2ccccc2)(c2ccccc2)c2ccccc2)c1,82.7%
18,Oc1ccc2ccccc2c1CN1CCOCC1,103%
19,COc1nc2ccccc2s1,94.6%
20,CCCC(=O)CC(=O)c1ccccc1,105%

row,SMILES,growth
1,CCNCC(C)(C)O,110%
2,Nc1ncnc2c1ncn2C1OC(CO)C2OC21 (stereo not given),116%
3,COc1cc(N)c2ncccc2c1Cl,91.2%
4,CC12CCC3c4ccc(O)cc4CCC3C1CCC2=O (stereo not given),103%
5,COC(c1ccc2c(c1)OCO2)C(C)Br (stereo not given),102%
6,CCCCCCCCNC(=O)C(C)C,108%
7,CCOC(=O)c1ccc(NC(C)=O)o1,108%
8,N#C/C(=C\c1ccc2c(c1)OCO2)c1ccccc1,93.6%
9,Cc1c(Cl)cccc1N=C=S,99.3%
10,Cc1ccc(OC(=O)c2ccccc2)cc1,117%
11,Nc1nc(Cl)cc(Cl)n1,105%
12,CC(=O)OC(C)c1cccc(C#N)c1 (stereo not given),113%
13,Cc1ccc2nc(N)nnc2c1,108%
14,CC(=O)Nc1ccc(/C=C2\SC(=S)N(/C=C(\C(C)=O)C(N)=O)C2=O)cc1,97.8%
15,Oc1cccnc1CN1CCCC1,105%
16,COC1(OC)C2(Cl)C(Cl)=C(Cl)C1(Cl)C1COCC12 (stereo not given),108%
17,CCOC(=O)c1cc(Cl)c(O)c(Cl)c1,103%
18,O=S(=O)(OCCOS(=O)(=O)c1ccccc1)c1ccccc1,105%
19,S=c1nc2[nH]c3ccccc3c2n[nH]1,97.2%
20,O=C(OC1CCCC1)c1ccccc1Cl,104%
